According to the supplement of paper PMC11732987, “Enantioselective OTUD7B fragment discovery through chemoproteomics screening and high-throughput optimisation” (Communications Chemistry, 2025):

Assays:
Assay in all cases: log2 ratio of Biotin-Ahx-Ub-VS probe labelling (fragment/DMSO); higher = less target engagement (more negative = stronger competition), active = hit call of the paper (q ≤ 0.05, log2 ratio ≤ -1)
Details in all cases: compound concentration: 200 uM; treatment time: 3 h
USP42 = biological target: T1, USP42 (UniProt Q9H9J4)
T1 sequence (whole entry): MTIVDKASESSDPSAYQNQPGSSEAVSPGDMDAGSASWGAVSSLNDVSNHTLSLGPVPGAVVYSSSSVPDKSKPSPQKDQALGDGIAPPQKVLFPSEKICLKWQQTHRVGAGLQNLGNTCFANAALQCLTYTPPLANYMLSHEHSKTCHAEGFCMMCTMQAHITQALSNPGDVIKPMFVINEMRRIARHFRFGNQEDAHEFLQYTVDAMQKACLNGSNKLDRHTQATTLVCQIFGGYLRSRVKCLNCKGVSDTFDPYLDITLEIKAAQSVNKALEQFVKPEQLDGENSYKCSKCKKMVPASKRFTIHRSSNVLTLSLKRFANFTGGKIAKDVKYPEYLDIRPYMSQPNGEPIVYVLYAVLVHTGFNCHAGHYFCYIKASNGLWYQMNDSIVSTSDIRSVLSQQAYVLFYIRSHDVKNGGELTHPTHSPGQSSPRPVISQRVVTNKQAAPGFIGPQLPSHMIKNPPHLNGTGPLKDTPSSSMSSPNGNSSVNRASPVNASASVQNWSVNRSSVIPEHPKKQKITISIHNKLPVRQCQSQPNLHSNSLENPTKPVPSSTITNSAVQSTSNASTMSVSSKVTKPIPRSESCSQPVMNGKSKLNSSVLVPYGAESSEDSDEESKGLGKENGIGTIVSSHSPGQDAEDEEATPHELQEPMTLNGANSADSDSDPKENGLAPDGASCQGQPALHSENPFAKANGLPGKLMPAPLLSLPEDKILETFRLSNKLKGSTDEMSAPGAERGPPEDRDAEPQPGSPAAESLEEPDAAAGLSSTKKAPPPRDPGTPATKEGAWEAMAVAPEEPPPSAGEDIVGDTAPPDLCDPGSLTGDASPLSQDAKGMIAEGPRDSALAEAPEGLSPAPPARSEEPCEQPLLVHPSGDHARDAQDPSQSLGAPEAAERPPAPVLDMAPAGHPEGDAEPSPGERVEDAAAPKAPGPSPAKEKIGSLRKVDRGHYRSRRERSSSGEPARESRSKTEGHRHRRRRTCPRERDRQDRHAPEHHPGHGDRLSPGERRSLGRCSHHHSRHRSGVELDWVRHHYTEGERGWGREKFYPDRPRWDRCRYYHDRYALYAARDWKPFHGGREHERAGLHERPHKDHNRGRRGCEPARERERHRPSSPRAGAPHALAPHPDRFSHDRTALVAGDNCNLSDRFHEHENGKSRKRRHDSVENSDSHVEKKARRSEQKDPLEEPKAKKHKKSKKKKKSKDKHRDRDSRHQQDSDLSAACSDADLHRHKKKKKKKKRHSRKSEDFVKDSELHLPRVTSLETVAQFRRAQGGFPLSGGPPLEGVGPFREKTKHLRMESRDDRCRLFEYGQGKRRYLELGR
Outline: (§1)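 HEK293T lysate (495 µg per sample, in Tris/CHAPS/IGEPAL buffer with protease inhibitors) was treated in triplicate with fragment at 200 µM or with DMSO for 3 h. It was then treated with Biotin-Ahx-Ub-VS (0.5 µM final) for 1 h. Labelled DUBs were NeutrAvidin-enriched, digested with LysC and trypsin, and run by diaPASEF LC-MS/MS. Spectronaut label-free quantities were global-median-normalised. Values are average log2 ratios fragment/DMSO by unpaired t-test, using proteins with ≥2 unique peptides.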

USP46 = USP46 (UniProt P62068)
Outline: as §1

USP47 = biological target: T2, USP47 (UniProt Q96K76)
T2 sequence (whole entry): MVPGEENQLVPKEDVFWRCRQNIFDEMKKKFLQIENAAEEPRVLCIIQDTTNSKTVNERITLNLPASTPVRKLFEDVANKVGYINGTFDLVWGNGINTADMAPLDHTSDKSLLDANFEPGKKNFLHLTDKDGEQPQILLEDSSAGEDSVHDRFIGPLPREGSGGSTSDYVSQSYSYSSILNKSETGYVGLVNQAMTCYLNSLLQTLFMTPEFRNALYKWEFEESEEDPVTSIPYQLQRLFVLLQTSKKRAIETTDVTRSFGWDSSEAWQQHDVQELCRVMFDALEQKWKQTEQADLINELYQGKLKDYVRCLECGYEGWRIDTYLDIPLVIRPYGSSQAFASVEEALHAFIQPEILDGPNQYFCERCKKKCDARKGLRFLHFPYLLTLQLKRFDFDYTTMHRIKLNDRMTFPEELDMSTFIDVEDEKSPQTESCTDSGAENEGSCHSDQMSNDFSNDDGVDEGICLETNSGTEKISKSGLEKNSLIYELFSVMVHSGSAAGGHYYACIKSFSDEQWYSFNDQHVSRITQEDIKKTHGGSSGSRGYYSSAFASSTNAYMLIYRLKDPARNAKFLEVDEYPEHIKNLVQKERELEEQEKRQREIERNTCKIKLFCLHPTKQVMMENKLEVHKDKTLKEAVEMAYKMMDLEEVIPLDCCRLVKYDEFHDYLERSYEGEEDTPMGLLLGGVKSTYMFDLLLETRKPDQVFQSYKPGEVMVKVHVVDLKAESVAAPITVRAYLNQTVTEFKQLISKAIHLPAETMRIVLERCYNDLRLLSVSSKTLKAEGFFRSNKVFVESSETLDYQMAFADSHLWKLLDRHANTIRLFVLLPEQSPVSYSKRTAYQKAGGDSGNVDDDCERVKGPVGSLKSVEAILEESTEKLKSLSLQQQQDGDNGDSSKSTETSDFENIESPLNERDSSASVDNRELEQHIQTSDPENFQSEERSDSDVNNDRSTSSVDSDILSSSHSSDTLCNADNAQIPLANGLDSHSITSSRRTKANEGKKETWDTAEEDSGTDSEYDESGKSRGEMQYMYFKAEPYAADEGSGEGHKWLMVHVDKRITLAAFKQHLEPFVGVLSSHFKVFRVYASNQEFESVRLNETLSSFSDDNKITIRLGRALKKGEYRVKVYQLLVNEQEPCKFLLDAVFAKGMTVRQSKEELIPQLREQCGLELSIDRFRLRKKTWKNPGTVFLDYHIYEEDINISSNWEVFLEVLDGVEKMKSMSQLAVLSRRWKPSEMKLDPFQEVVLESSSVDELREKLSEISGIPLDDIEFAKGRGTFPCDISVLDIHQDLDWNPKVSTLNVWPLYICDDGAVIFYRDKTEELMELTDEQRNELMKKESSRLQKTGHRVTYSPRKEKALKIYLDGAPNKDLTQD
Outline: as §1

USP48 = biological target: T3, USP48 (UniProt Q86UV5)
T3 sequence (whole entry): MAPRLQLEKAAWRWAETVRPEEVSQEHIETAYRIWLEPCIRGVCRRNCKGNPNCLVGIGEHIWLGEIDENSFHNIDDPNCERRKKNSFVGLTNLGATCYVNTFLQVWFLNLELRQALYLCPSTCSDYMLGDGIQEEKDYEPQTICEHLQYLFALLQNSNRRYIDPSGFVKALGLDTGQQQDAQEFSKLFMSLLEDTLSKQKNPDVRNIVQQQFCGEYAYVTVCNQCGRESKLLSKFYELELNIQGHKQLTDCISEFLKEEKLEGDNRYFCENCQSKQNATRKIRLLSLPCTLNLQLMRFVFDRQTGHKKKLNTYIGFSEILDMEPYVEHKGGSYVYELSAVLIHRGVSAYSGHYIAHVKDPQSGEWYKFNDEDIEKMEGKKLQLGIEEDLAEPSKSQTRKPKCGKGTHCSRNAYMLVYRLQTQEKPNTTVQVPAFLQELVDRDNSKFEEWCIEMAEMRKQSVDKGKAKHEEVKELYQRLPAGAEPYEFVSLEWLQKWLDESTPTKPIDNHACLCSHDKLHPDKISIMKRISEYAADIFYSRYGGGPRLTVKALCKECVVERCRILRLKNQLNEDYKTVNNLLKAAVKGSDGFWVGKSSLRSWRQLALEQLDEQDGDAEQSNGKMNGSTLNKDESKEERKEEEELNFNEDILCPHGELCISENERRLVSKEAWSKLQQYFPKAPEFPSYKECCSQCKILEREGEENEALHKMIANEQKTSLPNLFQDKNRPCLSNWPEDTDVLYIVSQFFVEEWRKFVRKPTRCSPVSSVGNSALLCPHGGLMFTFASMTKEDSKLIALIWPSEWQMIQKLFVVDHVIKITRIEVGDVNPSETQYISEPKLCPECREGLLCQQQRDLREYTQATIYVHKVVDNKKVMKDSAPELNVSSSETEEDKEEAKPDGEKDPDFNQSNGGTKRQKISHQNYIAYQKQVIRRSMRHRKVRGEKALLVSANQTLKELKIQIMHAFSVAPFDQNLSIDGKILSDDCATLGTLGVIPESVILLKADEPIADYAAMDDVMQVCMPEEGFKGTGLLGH
Outline: as §1

USP5 = biological target: T4, USP5 (UniProt P45974)
T4 sequence (whole entry): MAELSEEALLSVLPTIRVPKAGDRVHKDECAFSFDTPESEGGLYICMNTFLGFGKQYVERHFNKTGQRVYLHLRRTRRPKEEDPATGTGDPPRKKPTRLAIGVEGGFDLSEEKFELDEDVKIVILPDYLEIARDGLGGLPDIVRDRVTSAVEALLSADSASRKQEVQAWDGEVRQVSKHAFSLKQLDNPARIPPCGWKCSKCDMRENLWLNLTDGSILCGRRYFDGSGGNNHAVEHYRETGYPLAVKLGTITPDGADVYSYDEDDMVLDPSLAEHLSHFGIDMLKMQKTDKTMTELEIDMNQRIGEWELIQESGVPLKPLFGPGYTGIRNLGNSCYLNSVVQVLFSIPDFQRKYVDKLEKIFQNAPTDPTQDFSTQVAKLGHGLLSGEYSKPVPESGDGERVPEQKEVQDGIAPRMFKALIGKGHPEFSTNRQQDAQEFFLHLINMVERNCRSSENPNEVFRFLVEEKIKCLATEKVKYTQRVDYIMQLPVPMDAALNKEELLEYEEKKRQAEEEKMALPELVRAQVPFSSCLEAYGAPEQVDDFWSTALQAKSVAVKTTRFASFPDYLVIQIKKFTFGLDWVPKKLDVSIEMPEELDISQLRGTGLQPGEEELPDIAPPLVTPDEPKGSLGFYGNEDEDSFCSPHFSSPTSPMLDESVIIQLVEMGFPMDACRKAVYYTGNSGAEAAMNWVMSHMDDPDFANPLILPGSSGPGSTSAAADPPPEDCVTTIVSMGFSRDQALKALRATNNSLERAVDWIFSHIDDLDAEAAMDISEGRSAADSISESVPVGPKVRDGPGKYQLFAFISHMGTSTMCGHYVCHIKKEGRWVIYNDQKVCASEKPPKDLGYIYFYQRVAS
Outline: as §1

USP54 = USP54 (UniProt Q70EL1)
Outline: as §1

USP7 = USP7 (UniProt Q93009)
Outline: as §1

USP8 = biological target: T5, USP8 (UniProt P40818)
T5 sequence (whole entry): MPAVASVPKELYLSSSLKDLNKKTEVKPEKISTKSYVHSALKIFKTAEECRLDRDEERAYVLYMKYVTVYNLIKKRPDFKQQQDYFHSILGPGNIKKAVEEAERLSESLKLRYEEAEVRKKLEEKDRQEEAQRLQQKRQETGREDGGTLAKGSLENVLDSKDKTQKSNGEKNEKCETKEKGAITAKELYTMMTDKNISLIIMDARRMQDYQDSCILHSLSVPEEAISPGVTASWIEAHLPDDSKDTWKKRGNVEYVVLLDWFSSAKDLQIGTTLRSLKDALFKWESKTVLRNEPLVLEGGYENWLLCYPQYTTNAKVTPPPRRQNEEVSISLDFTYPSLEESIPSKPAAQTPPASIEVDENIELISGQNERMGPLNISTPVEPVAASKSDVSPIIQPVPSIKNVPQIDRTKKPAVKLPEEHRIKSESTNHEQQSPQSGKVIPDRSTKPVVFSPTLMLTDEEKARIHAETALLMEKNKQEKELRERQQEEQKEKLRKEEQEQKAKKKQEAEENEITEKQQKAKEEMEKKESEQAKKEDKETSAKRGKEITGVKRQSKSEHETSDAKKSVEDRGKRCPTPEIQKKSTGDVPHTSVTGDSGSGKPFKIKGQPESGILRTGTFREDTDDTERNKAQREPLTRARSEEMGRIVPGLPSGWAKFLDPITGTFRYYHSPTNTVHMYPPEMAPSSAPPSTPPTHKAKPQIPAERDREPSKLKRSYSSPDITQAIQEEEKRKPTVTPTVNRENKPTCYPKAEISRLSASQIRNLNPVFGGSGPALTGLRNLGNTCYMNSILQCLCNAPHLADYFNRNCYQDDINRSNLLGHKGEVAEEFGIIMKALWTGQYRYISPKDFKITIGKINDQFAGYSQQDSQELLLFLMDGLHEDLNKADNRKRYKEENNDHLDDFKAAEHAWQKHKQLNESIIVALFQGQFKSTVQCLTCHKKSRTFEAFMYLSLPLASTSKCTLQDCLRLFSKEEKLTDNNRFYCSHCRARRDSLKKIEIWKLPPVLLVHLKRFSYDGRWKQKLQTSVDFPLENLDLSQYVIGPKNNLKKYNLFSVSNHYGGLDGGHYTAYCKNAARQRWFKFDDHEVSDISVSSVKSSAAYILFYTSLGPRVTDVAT
Outline: as §1

Measured: log2 ratio of Biotin-Ahx-Ub-VS probe labelling

USP7, sequence (Q93009 whole entry, looked up): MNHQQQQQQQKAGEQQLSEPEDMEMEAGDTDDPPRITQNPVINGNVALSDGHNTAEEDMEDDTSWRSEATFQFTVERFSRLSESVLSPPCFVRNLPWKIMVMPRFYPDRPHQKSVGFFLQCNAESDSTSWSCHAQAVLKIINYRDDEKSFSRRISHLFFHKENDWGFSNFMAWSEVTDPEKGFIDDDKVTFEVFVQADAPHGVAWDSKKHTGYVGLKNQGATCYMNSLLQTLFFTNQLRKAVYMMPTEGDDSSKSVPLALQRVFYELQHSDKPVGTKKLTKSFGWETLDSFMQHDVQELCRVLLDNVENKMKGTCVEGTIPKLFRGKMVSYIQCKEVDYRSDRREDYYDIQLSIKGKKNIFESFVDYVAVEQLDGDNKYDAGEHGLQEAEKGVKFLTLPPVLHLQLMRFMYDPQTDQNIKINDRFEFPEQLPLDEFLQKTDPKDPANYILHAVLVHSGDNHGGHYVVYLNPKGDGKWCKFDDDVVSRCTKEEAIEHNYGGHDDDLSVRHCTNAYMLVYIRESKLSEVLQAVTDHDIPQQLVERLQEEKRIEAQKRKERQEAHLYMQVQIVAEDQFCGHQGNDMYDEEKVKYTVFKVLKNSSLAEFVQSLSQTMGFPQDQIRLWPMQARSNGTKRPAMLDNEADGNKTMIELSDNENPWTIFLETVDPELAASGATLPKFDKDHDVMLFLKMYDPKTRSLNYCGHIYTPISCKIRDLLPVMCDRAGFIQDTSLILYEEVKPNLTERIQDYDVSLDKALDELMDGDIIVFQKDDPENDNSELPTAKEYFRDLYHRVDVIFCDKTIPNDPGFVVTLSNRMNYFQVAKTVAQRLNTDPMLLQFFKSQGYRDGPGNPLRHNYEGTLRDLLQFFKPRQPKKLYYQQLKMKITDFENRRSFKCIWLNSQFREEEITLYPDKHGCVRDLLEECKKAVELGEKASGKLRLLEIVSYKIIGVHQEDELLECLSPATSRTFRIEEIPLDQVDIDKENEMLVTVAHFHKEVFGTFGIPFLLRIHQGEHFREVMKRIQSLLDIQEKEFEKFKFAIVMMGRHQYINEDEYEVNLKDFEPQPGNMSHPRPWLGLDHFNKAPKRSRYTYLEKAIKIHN
USP54, sequence (Q70EL1 whole entry): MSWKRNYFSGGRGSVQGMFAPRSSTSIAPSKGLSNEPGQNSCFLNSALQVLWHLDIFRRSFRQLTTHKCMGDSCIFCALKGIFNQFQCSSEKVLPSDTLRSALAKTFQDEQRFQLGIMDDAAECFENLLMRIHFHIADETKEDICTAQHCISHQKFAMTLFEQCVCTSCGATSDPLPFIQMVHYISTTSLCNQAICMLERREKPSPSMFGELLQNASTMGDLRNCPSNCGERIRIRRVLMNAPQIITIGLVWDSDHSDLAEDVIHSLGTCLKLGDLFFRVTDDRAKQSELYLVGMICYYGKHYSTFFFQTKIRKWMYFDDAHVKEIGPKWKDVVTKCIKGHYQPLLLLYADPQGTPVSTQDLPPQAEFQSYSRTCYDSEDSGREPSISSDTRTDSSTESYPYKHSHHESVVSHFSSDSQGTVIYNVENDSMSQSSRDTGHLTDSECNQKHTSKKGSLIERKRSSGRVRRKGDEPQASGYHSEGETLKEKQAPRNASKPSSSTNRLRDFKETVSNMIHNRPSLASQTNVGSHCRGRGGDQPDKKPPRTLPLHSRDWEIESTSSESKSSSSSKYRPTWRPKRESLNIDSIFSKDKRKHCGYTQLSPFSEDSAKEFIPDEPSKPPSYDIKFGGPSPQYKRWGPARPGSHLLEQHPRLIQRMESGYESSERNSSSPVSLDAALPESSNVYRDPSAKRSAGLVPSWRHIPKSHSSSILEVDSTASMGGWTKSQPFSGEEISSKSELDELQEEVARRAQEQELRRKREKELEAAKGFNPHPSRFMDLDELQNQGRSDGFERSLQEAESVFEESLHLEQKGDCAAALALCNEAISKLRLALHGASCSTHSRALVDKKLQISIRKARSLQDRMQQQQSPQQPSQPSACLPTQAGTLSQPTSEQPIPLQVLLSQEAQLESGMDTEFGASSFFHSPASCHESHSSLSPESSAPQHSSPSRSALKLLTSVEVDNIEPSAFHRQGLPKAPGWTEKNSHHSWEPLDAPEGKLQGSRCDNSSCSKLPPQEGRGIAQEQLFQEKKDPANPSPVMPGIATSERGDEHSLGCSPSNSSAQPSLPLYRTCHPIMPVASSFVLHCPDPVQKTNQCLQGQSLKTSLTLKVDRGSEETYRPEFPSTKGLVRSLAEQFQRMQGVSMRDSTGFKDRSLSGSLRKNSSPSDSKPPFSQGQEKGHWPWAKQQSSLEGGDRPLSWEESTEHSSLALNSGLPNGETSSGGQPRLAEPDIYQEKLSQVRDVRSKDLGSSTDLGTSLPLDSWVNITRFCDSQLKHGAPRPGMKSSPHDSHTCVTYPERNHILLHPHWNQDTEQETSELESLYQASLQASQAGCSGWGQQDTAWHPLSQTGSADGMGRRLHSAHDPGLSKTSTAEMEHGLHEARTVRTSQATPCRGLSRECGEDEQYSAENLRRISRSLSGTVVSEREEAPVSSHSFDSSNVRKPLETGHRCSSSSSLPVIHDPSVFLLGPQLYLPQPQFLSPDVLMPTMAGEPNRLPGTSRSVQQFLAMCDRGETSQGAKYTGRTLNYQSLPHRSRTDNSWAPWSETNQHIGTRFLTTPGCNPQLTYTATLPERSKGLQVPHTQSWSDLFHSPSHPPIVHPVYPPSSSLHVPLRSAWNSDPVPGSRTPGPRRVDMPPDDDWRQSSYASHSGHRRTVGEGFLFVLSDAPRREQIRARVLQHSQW
USP46, sequence (P62068 whole entry): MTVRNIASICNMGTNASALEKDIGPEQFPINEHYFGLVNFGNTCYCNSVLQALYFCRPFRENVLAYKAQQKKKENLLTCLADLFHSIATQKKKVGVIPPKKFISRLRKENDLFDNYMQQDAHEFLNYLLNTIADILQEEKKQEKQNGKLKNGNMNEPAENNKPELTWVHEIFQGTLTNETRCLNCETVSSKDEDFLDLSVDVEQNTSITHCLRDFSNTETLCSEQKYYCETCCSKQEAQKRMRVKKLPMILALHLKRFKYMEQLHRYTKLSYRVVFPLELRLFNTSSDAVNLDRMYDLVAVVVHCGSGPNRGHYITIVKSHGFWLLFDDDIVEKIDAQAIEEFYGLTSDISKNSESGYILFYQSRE

Cl.O=C(CCl)NCCc1ncc(F)cc1F
inactive: USP42 -0.132 | USP46 -0.0594 | USP47 0.122 | USP48 -0.466 | USP5 -0.0776 | USP54 -0.439 | USP7 -0.34 | USP8 -0.607
